Lmaj promast – reduces viability of Leishmania major promastigotes; inhibition, % at 10 µM; resazurin fluorescence viability; 200,000 compounds, 9% hits; in the data active = inhibition above about 50%;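 also: promastigotes grown with compound for 44 hours at 28 °C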
Autophagy HCS – modulators of autophagy; AID 463193; 190,000 compounds, 0.98% hits; calls only at 10 µM (by protocol); MEF GFP-LC3 puncta imaging; test concentration mostly 10 µM;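 active = percentage of spot-positive cells more than 3 SD above its plate mean, without a fluorescence outlier flag or 80% toxicity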;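 also: spot-positive cell cutoff set from DMSO-treated cells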
WT yeast gro inh – growth inhibition of WT yeast, mitochondrial fusion screen; mitochondrial fusion phenotypic screen, WT strain; inhibition, % at 10 µM; 190,000 compounds, 2.1% hits; in the data active = inhibition above about 58%; tested in S. cerevisiae
INS promoter inh – TRM-6 insulin promoter activity inhibition | TRM-6 cells (human fetal islet line), insulin promoter-eGFP reporter, imaging; reporter expression induced with tamoxifen | inhibition, % at 2 µM | 130,000 compounds, 0.9% hits | AID 1273;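 active = inhibition above the mean plus 3 SD, with well images judged a real hit on visual review, cut at about 60% in these data, passing the limit was not always enough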
Ins promoter up – MIN6 insulin promoter up-regulation | MIN6 insulin promoter-GFP reporter, high-content imaging; hits give high values | z-score at 5 µM | 190,000 compounds, 0.3% hits;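 active = z-score above 3 at 5 µM with at least 500 cells counted in the well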
Starred values were filed as active, the others as inactive. Compounds with a hit are over-represented: about 11% of the library has one in this group of screens.

How did Cc1nn(C)c(C)c1S(=O)(=O)N(CC(=O)Nc1ccc2c(c1)OCO2)c1ccc(C(C)C)cc1 do in these assays?
Lmaj promast: 50*; Autophagy HCS: inactive; WT yeast gro inh: 11; Ins promoter up: -0.07

Results for CCOC(=O)C(=NCCCN(C)C)NNc1ccc(Br)cc1 ?
Lmaj promast: 67*; Autophagy HCS: inactive; WT yeast gro inh: 25; INS promoter inh: -17; Ins promoter up: -0.14

How did Cc1ccc(OCCOCCNC(C)C)c(Br)c1 do in these assays?
Lmaj promast: 90*; Autophagy HCS: inactive; WT yeast gro inh: 9; INS promoter inh: 0; Ins promoter up: 0.08

Results for Cc1cc(NCCC(C)C)n2nc(C)c(-c3ccccc3)c2n1 ?
Lmaj promast: 8; Autophagy HCS: inactive; WT yeast gro inh: 72*; INS promoter inh: 60; Ins promoter up: -0.14

Results for COc1ccc(CNC(=O)C(C#N)c2nc3ccccc3nc2N2CCCC2)cc1 (stereo unspecified) ?
Lmaj promast: 0; Autophagy HCS: active; WT yeast gro inh: 8; Ins promoter up: 2.2

Results for COc1ccc(N(CC(=O)N2CCN(c3ccc(Cl)cc3)CC2)S(=O)(=O)c2c(C)n[nH]c2C)cc1 ?
Lmaj promast: -8; Autophagy HCS: inactive; WT yeast gro inh: 6; INS promoter inh: -14; Ins promoter up: 0.42

What do the screens show for `O=S(=O)(NCC(c1cccnc1)N1CCN(c2ccccc2)CC1)c1cccs1` (stereo unspecified)?
Lmaj promast: 89*; Autophagy HCS: inactive; WT yeast gro inh: 20; INS promoter inh: -81; Ins promoter up: 0.88

What do the screens show for `Cc1ccc(CC(=O)O/N=C(\N)c2cccc([N+](=O)[O-])c2)cc1`?
Lmaj promast: 80*; Autophagy HCS: inactive; WT yeast gro inh: 47; INS promoter inh: 36; Ins promoter up: 0.08

What do the screens show for `Cc1ccc2cc(C(c3nnnn3C3CCCC3)N3CCN(c4ccccc4)CC3)c(=O)[nH]c2c1` (stereo unspecified)?
Lmaj promast: 76*; Autophagy HCS: inactive; WT yeast gro inh: -7; INS promoter inh: -100; Ins promoter up: -1.6

How did CCCc1cc2c(=O)c(-c3ccc4c(c3)OCCO4)c(C)oc2cc1OS(C)(=O)=O do in these assays?
Lmaj promast: 99*; Autophagy HCS: inactive; WT yeast gro inh: -7; INS promoter inh: -19; Ins promoter up: 0.15

Results for NC(=O)COC(=O)c1ccccc1OCc1ccccc1Cl ?
Lmaj promast: 5; Autophagy HCS: inactive; WT yeast gro inh: -6; INS promoter inh: 54; Ins promoter up: 0.05

Results for CCC(=O)OCC(=O)Nc1cc([N+](=O)[O-])ccc1OC ?
Lmaj promast: -2; Autophagy HCS: inactive; WT yeast gro inh: 2; INS promoter inh: 12; Ins promoter up: -0.7

How did Cc1cc(C)c(S(C)(=O)=O)c(N(C)NC(=O)c2c(F)cccc2F)n1 do in these assays?
Lmaj promast: 1; Autophagy HCS: inactive; WT yeast gro inh: -19; INS promoter inh: 0; Ins promoter up: -0.27

How did N#Cc1c(-c2cccnc2)c2c([nH]c1=S)CCCC2 do in these assays?
Lmaj promast: -5; Autophagy HCS: inactive; WT yeast gro inh: 91*; Ins promoter up: 0.54

What do the screens show for `COc1ccc(CNc2cc(NCCCO)c([N+](=O)[O-])c3nonc23)cc1`?
Lmaj promast: 67*; Autophagy HCS: inactive; WT yeast gro inh: 6; INS promoter inh: 8

What do the screens show for `CN(C)CCNC(=O)c1ccc(Sc2ccc(Br)cc2)c([N+](=O)[O-])c1`?
Lmaj promast: 100*; Autophagy HCS: inactive; WT yeast gro inh: 52; Ins promoter up: -0.09

What do the screens show for `CN1CCN(c2ccc(NC(=O)c3cccc(OCc4ccccc4)c3)cc2)CC1`?
Lmaj promast: 100*; Autophagy HCS: active; WT yeast gro inh: 17; INS promoter inh: -14; Ins promoter up: -0.38

How did COc1ccc(Cl)cc1NC(=O)C(C)N(C)Cc1cccc(Cl)c1Cl (stereo unspecified) do in these assays?
Lmaj promast: 13; Autophagy HCS: inactive; WT yeast gro inh: 30; Ins promoter up: -0.09

How did CCOC(=O)C1(Cc2ccc(OC)cc2)CCN(C(=O)CCn2cccn2)CC1 do in these assays?
Ins promoter up: 0.54

Results for CCCS(=O)(=O)N1CCN(Cc2c[nH]c3ccccc23)CC1 ?
Lmaj promast: 5; Autophagy HCS: inactive; WT yeast gro inh: -6; Ins promoter up: 0.06

How did Cc1cc(N/C=C\c2nnnn2-c2ccccc2)no1 do in these assays?
Lmaj promast: -1; Autophagy HCS: inactive; WT yeast gro inh: -21; INS promoter inh: 4; Ins promoter up: -0.74

Bioassay records deposited in PubChem by several laboratories.
